Records with an inconclusive call do not appear. Active and inactive are the calls of the source. Calls follow the shape of the dose curve; as a rule, active = well fitted inhibition curve with a large enough effect; inconclusive = small, poorly fitted or top-dose-only effect; inactive = flat fitted curve, though single readings scatter. Where a SMILES comes first, the peptide text is derived from it. Bridges are numbered along the chain shown (N, C = ends). [ ]: non-standard residue; d: D form. The star is where a group is joined. ξ: configuration not given here. d(aThr) = C[C@@H](O)[C@@H](N)C(=O)O; ξThr(3R) = C[C@@H](O)C(N)C(=O)O; X3 = CC[C@@H](C)CCCCC(=O)*; dDab = NCC[C@@H](N)C(=O)O
These molecules were tested on KB-3-1 (assay: Cytotoxic Profiling of Annotated Libraries Using Quantitative High-Throughput Screening (AID 1296008; also: nearly all actives have a fitted effect of over 60% in size)). Details: Five cell lines viability, CellTiter-Glo ATP luminescence, 48-72 h; max response: stronger effect = lower value.
Method in brief: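 Cells exposed to compounds for 48 or 72 hr at 37 degrees Celsius. Viability read as ATP-coupled luminescence with CellTiter-Glo after 10 min at room temperature.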
In the case of `CC(C)[C@@H]1CC[C@@H](C)C[C@H]1O`, the max response is reported as -7.15% (inactive). For `O=C(O)[C@@H]1C[C@H](CP(=O)(O)O)CCN1`, the max response was 23.4% (inactive). With `C[C@@H]1C[C@H]2[C@@H]3CCC4=CC(=O)C=C[C@]4(C)[C@@]3(F)[C@@H](O)C[C@]2(C)[C@@]1(O)C(=O)COC(=O)c1cccc(S(=O)(=O)O)c1` the max response was 21.4% (inactive). In the case of `O=C[C@H](O)[C@@H](O)[C@@H](O)[C@H](O)CO`, the max response is reported as -13.6% (inactive). `CC(=O)OCC(=O)[C@@]1(O)CC[C@H]2[C@@H]3CCC4=CC(=O)CC[C@]4(C)C3=CC[C@@]21C` was tested, and the max response was -7.13% (inactive). For `C=C1CC[C@H](O)CC1=C/C=C1\CCC[C@]2(C)[C@@H]([C@H](C)CCCC(C)(C)O)CC[C@@H]12`, the max response was 5.57% (inactive). For `C=C[C@]1(C)C[C@@H](OC(=O)CSCCN(CC)CC)[C@]2(C)[C@H](C)CC[C@]3(CCC(=O)[C@H]32)[C@@H](C)[C@@H]1O`, the max response was -8.95% (inactive). `O=C1C2CC3CC1CC(O)(C3)C2` was tested, and the max response was 2.59% (inactive). With `OC[C@@H](O)C(O)[C@H](O)CO` the max response was 2.54% (inactive). `C[C@@H]1C[C@H]2[C@@H]3C[C@H](F)C4=CC(=O)C=C[C@]4(C)[C@@]3(Cl)[C@@H](O)C[C@]2(C)[C@H]1C(=O)COC(=O)C(C)(C)C` was tested, and the max response was 41.6% (inactive). For `CCN(CC)C(=O)[C@]1(c2ccccc2)C[C@@H]1CN`, the max response was 6.62% (inactive). In the case of `C=C1[C@@H]2CC[C@@H](C2)C1(C)C`, the max response is reported as -10.2% (inactive). `CC[C@@H](C)CCCCC(=O)N[C@H](CCN)C(=O)N[C@@H](C(=O)N[C@H](CCN)C(=O)N[C@@H]1CCNC(=O)C([C@@H](C)O)NC(=O)[C@@H](CCN)NC(=O)[C@@H](CCN)NC(=O)[C@@H](CC(C)C)NC(=O)[C@@H](Cc2ccccc2)NC(=O)[C@@H](CCN)NC1=O)[C@@H](C)O` (stereo partly drawn) (X3-[dDab][d(aThr)][dDab][dDab][dDab][dF][dL][dDab][dDab][ξThr(3R)]; lactam 4-C) was tested, and the max response was 15.7% (inactive). In the case of `C=C1CC[C@H](O)C/C1=C\C=C1/CCC[C@]2(C)[C@@H]([C@H](C)CCCC(C)C)CC[C@@H]12`, the max response is reported as -5.93% (inactive). With `COc1cc2c(cc1OC)[C@@H](c1ccccc1)CN(C)CC2` the max response was -3.02% (inactive). In the case of `O=[N+]([O-])O[C@@H]1CO[C@H]2[C@@H]1OC[C@@H]2O`, the max response is reported as -3.81% (inactive). `CC(=O)N[C@@H]([C@@H](O)[C@H](O)[C@H](O)CO)[C@@H](O)CC(=O)C(=O)O` was tested, and the max response was 10.5% (inactive). With `C[C@@H](O)[C@H]1C(=O)N2C(C(=O)[O-])=C(SC3Cn4cnc[n+]4C3)[C@H](C)[C@H]12` (some centres not stated) the max response was 1.34% (inactive). `CN[C@@H]1[C@@H](O[C@H]2O[C@H](CO)[C@@H](N)[C@H](O)[C@H]2O)O[C@H]2C[C@@H](N)[C@@H](O[C@H]3[C@H](O)[C@@H](O)[C@H](N)C[C@@H]3N)O[C@@H]2[C@@H]1O` was tested, and the max response was 9.56% (inactive). `C[S+](C)CCC(N)C(=O)O` (configuration not stated) was tested, and the max response was 3.56% (inactive). In the case of `CO[C@@H]1[C@H](OC(=O)/C=C/C=C/C=C/C=C/C(=O)O)CC[C@]2(CO2)[C@H]1[C@@]1(C)O[C@@H]1CC=C(C)C`, the max response is reported as 2% (inactive). In the case of `CC(=O)OCC1=C(C(=O)O)N2C(=O)[C@@H](NC(=O)Cc3ccccc3)[C@H]2SC1`, the max response is reported as -5.45% (inactive). With `CO[C@H]1C[C@H](O[C@H]2[C@H](C)[C@@H](O[C@@H]3O[C@H](C)C[C@H](N(C)C)[C@H]3O)[C@@H](C)C[C@]3(CO3)C(=O)[C@H](C)[C@@H](O)[C@@H](C)[C@@H](C)OC(=O)[C@@H]2C)O[C@@H](C)[C@@H]1O` the max response was 3.86% (inactive). For `CCCCC(O)c1ccccc1` (configuration not stated), the max response was 6.09% (inactive). For `NC[C@@H]1CC[C@@H](N)[C@@H](O[C@H]2[C@H](O)[C@@H](O[C@H]3O[C@H](CO)[C@@H](O)[C@H](N)[C@H]3O)[C@H](N)C[C@@H]2N)O1`, the max response was 0.761% (inactive). For `O=C(O)c1ccc(NC2OC[C@@H](O)[C@H](O)[C@H]2O)cc1` (some centres not stated), the max response was -17.7% (inactive). For `CC(O)[C@@H]1NC(=O)[C@H](Cc2ccccc2)NC(=O)[C@H](C(C)O)NC(=O)[C@H](CCCCN)NC(=O)[C@H](Cc2c[nH]c3ccccc23)NC(=O)[C@H](Cc2ccccc2)NC(=O)[C@H](Cc2ccccc2)NC(=O)[C@H](CC(N)=O)NC(=O)[C@H](CCCCN)NC(=O)[C@@H](NC(=O)CNC(=O)[C@H](C)N)CSSC[C@@H](C(=O)O)NC(=O)[C@H](CO)NC1=O` (some centres not stated), the max response was -3.89% (inactive). With `NC(N)=NCC1COC2(CCCCC2)O1` (configuration not stated) the max response was 1.43% (inactive). For `CCCCC[C@H](O)/C=C/[C@H]1[C@H](O)CC(=O)[C@@H]1CCCCCCC(=O)O`, the max response was 3.75% (inactive). For `Cc1cc(O)c2c(c1)O[C@@]1(C)CC[C@H]3C(C)(C)CCCC34CO[C@@H]2[C@H]41` (some centres not stated), the max response was -3.47% (inactive). In the case of `NS(=O)(=O)c1cc2c(cc1Cl)NC(Cc1ccccc1)NS2(=O)=O` (configuration not stated), the max response is reported as -0.731% (inactive). In the case of `C=N[C@@H](C(=O)N[C@@H]1C(=O)N2[C@@H]1SC(C)(C)[C@@H]2C(=O)O)c1ccccc1`, the max response is reported as 0.762% (inactive). In the case of `CCCC(=O)Nc1c(I)cc(I)c(CC(CC)C(=O)O)c1I` (configuration not stated), the max response is reported as -4.08% (inactive). `CC(C)[C@@H]1CC[C@@H](C)C[C@H]1OC(=O)c1ccccc1O` was tested, and the max response was -4.38% (inactive). With `CO/N=C(\C(=O)N[C@@H]1C(=O)N2C(C(=O)O)=C(CSC(=O)c3ccco3)CS[C@H]12)c1csc(N)n1` the max response was 1.31% (inactive). `C=C1c2c(Cl)ccc(O)c2C(O)=C2C(=O)[C@]3(O)C(O)=C(C(N)=O)C(=O)[C@@H](N(C)C)[C@@H]3[C@@H](O)[C@H]12` was tested, and the max response was 7.79% (inactive). `NC[C@H]1O[C@H](O[C@H]2[C@H](O)[C@@H](O[C@H]3O[C@H](CO)[C@@H](O)[C@H](N)[C@H]3O)[C@H](N)C[C@@H]2N)[C@H](N)C[C@@H]1O` was tested, and the max response was -4.68% (inactive).
% is scaled to controls: 0 for no effect and ±100 for the full control effect.
